# Results: PubChem BioAssay (NCATS)
# Results filed as inconclusive are left out. Where a call stands in place of a potency, no number is given. The source made the active and inactive calls. The call rests on the fitted dose curve; in most records, active means well fitted curve in the direction sought with a large enough effect; inconclusive means small, poorly fitted or top-dose-only effect, or another doubt; inactive means no such curve, though single readings can be large; an effect the other way counts as inactive or inconclusive.
# What was measured:
# [1] = target: Alpha-galactosidase A (Homo sapiens) (UniProt P06280); assay: Counterscreen for Glucocerebrosidase Inhibitors: qHTS Assay for Human alpha-Galactosidase at pH 4.5 (AID 992)
# Alpha-galactosidase A (Homo sapiens), sequence (P06280 whole entry, looked up): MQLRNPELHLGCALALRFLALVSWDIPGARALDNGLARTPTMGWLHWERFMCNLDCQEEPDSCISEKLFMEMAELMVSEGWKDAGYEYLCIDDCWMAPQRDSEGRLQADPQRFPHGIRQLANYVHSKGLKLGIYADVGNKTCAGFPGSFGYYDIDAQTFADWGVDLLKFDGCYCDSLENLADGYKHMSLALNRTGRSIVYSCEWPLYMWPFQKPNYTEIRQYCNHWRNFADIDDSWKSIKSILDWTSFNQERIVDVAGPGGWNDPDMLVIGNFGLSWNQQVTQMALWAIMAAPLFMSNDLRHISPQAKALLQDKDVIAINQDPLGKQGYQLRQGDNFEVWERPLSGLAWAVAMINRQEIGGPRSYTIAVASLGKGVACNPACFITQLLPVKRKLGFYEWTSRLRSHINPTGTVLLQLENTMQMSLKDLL
# Method in brief: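 Read-out is 4-methylumbelliferone fluorescence (365 nm excitation, 440 nm emission) after a pH 10 NaOH/glycine stop. Reactions held 2 nM enzyme and 80 uM substrate at pH 4.5 for 20 min at room temperature.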
# [2] = Cell Viability - LYMP2-013 (AID 970); further: series mostly up to about 92 µM; nearly all actives have a fitted effect of over 55% in size
# Method in brief: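 Human lymphoblastoid cells, 2500/well, were preincubated 5 hr at 37 C, then treated with compounds for 24 hr at 37 C in complete medium. Intracellular ATP was read by CellTiter-Glo luminescence; AC50 from Hill-equation fits of concentration-response data.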
# [3] = Cell Viability - LYMP2-015 (AID 971); further: nearly all actives have a fitted effect of over 55% in size
# Method in brief: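 Human lymphoblastoid cells (2500/well) in complete medium were preincubated 5 hr at 37 C, then compound-treated 24 hr at 37 C. Intracellular ATP was read by CellTiter-Glo luminescence after 30 min at room temperature; AC50 came from Hill-equation concentration-response fits.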
# [4] = Cell Viability - LYMP2-017 (AID 972); further: series mostly up to about 92 µM; nearly all actives have a fitted effect of over 55% in size
# Method in brief: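 Human lymphoblastoid cells (2500/well) were seeded in complete medium, held 5 hr at 37 C, then exposed to compounds for 24 hr at 37 C. Intracellular ATP was read by CellTiter-Glo luminescence after 30 min at room temperature, with AC50 values from Hill-equation fits.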
# [5] = Cell Viability - LYMP2-021 (AID 974);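 further: compound exposure lasts 24 hours at 37 °C; nearly all actives have a fitted effect of over 55% in size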
# Method in brief: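 Human lymphoblastoid cells (2500/well) were preincubated 5 hr at 37 C, then exposed to compounds for 24 hr at 37 C in complete medium. Intracellular ATP was read by CellTiter-Glo luminescence; AC50 came from Hill-equation fits of concentration-response data.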
# [6] = Cell Viability - LYMP2-023 (AID 975)
# Method in brief: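 Human lymphoblastoid cells (2500/well) were preincubated 5 hr at 37 C, then exposed to compounds for 24 hr at 37 C in complete medium. Cellular ATP was read by CellTiter-Glo luminescence, and AC50 came from Hill-equation fits.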
# [7] = Cell Viability - LYMP2-002 (AID 977);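 further: series mostly up to about 92 µM; compound exposure lasted 24 h at 37 °C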
# Method in brief: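 Cytotoxicity is scored as concentration-dependent loss of cellular ATP in a human lymphoblastoid line after 24 hr compound treatment at 37 C. AC50 is obtained by modelling concentration-response data with the Hill equation.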
# [8] = Cell Viability - LYMP2-006 (AID 978); further: series mostly up to about 92 µM; nearly all actives have a fitted effect of over 60% in size
# Method in brief: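 Human lymphoblastoid cells (LYMP2-006), 2500/well in complete medium, were treated with compound for 24 hr at 37 C. Cellular ATP was read by CellTiter-Glo luminescence after 30 min, and AC50 values came from Hill-equation fits of concentration-response data.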
# [9] = Cell Viability - LYMP2-007 (AID 979);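 further: cells exposed to compound for 24 h before reading; nearly all actives have a fitted effect of over 60% in size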
# Method in brief: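 Human lymphoblastoid cells (2500/well) were plated in complete medium, incubated 5 hr at 37 C, then exposed to compounds for 24 hr at 37 C. Intracellular ATP was read by CellTiter-Glo luminescence after 30 min at room temperature; AC50 from Hill fits.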
# [10] = Cell Viability - LYMP2-008 (AID 980); further: nearly all actives have a fitted effect of over 60% in size
# Method in brief: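 Human lymphoblastoid cells (2500/well) were plated, held 5 hr at 37 C, then exposed to compounds for 24 hr at 37 C in complete medium. Intracellular ATP was read by CellTiter-Glo luminescence; AC50 from Hill-fitted concentration-response.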
# [11] = Cell Viability - LYMP2-012 (AID 982)
# [12] = Cell Viability - LYMP2-014 (AID 983); further: series mostly up to about 92 µM; nearly all actives have a fitted effect of over 50% in size
# Method in brief: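 Human lymphoblastoid cells (2500/well) were pre-incubated 5 hr at 37 C, then exposed to compounds in complete medium for 24 hr at 37 C. Intracellular ATP was read by CellTiter-Glo luminescence after 30 min at room temperature; AC50 from Hill fits.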
# [13] = Cell Viability - LYMP2-016 (AID 984); further: nearly all actives have a fitted effect of over 55% in size
# Method in brief: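 Human lymphoblastoid LYMP2-016 cells, 2500 per well, treated with compounds for 24 h at 37 C. Viability read as intracellular ATP by CellTiter-Glo luminescence after 30 min at room temperature; AC50 from Hill fits of concentration-response.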
# [14] = Cell Viability - LYMP2-018 (AID 985);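 further: compound exposure lasted 24 hr at 37 °C; nearly all actives have a fitted effect of over 50% in size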
# Method in brief: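 Human lymphoblastoid cells (2500/well) were pre-incubated 5 hr at 37 C, then exposed to compounds for 24 hr at 37 C in complete medium. Viability was read as intracellular ATP by CellTiter-Glo luminescence; AC50 values came from Hill-equation fits.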
# [15] = Cell Viability - LYMP2-020 (AID 986)
# Method in brief: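 Human lymphoblastoid cells, 2500/well, were pre-incubated 5 hr at 37 C, then exposed to compounds for 24 hr at 37 C in complete medium. Intracellular ATP was read by CellTiter-Glo luminescence, and AC50 was derived by Hill fitting of concentration-response data.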
# [16] = Cell Viability - LYMP2-022 (AID 987); further: nearly all actives have a fitted effect of over 55% in size
# Method in brief: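 Human lymphoblastoid cells, 2500/well, preincubated 5 hr at 37 C, then exposed to compounds over a concentration range for 24 hr at 37 C in complete medium. Viability read as intracellular ATP by CellTiter-Glo luminescence after 30 min at room temperature; AC50 from Hill fits.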
# [17] = Cell Viability - LYMP2-024 (AID 988); further: nearly all actives have a fitted effect of over 60% in size
# Method in brief: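 Human lymphoblastoid cells (2500/well) in complete medium were preincubated 5 hr at 37 C, then exposed to compounds for 24 hr at 37 C. Intracellular ATP was read by CellTiter-Glo luminescence; AC50 from Hill-equation fits of concentration-response data.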
# [18] = Cell Viability - LYMP2-026 (AID 989); further: nearly all actives have a fitted effect of over 50% in size
# Method in brief: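 Human lymphoblastoid cells (2500/well) in complete medium were preincubated 5 hr at 37 C, then exposed to compounds for 24 hr at 37 C. Cellular ATP was read by CellTiter-Glo luminescence; AC50 from Hill-equation fits of concentration-response data.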
# [19] = Cell Viability - LYMP1-002 - Assay at 40 hr (AID 994); further: nearly all actives have a fitted effect of over 60% in size; further: potency means the concentration at half of the fitted maximal effect
# Method in brief: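 Human lymphoblastoid cells, 2500/well in complete medium, were preincubated 5 hr at 37 C, then exposed to compounds for 40 hr at 37 C. Intracellular ATP was read by CellTiter-Glo luminescence after 30 min at room temperature; AC50 from Hill-equation fits.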
# [20] = Cell Viability - LYMP2-025 (AID 976); further: series mostly up to about 92 µM
# Method in brief: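 Human lymphoblastoid LYMP2-025 cells (2500/well) were pre-incubated 5 hr at 37 C, then treated with compounds for 24 hr at 37 C in complete medium. Viability was read as intracellular ATP by CellTiter-Glo luminescence; AC50 from Hill fits.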
Compound,outcome [1],outcome [2],outcome [3],outcome [4],outcome [5],outcome [6],outcome [7],outcome [8],outcome [9],outcome [10],outcome [11],outcome [12],outcome [13],outcome [14],outcome [15],outcome [16],outcome [17],outcome [18],Potency [19],outcome [20]
Clc1ccccc1C(c1ccccc1)(c1ccccc1)n1ccnc1,inactive,–,–,–,–,–,–,–,–,–,–,–,–,–,–,–,–,–,–,–
Fc1ccc([C@@H]2CCNC[C@H]2COc2ccc3c(c2)OCO3)cc1,inactive,–,–,–,–,–,–,–,–,–,–,–,–,–,–,–,–,–,–,–
CN(C)CCCN1c2ccccc2CCc2ccc(Cl)cc21,inactive,–,–,–,–,–,–,–,–,–,–,–,–,–,–,–,–,–,–,–
NCCc1cnc[nH]1,inactive,–,–,–,–,–,–,–,–,–,–,–,–,–,–,–,–,–,–,–
Cn1c(=O)c2[nH]cnc2n(C)c1=O,inactive,inactive,inactive,inactive,inactive,inactive,inactive,inactive,inactive,inactive,inactive,inactive,inactive,inactive,inactive,inactive,inactive,inactive,inactive,–
CN1C(C(=O)Nc2ccccn2)=C(O)c2ccccc2S1(=O)=O,inactive,–,–,–,–,–,–,–,–,–,–,–,–,–,–,–,–,–,–,–
CS(=O)(=O)Nc1ccc([N+](=O)[O-])cc1Oc1ccccc1,inactive,–,–,–,–,–,–,–,–,–,–,–,–,–,–,–,–,–,–,–
CC(C)NCC(O)c1ccc(O)c(O)c1 (stereo not drawn),–,inactive,inactive,inactive,inactive,inactive,inactive,inactive,inactive,inactive,inactive,inactive,inactive,inactive,inactive,inactive,inactive,inactive,inactive,inactive
O=c1c(-c2ccc(O)cc2)coc2cc(O)cc(O)c12,inactive,inactive,inactive,inactive,inactive,inactive,inactive,inactive,inactive,inactive,inactive,inactive,inactive,inactive,inactive,inactive,inactive,inactive,inactive,inactive
COc1cc2c(c(OC)c1OC)-c1ccc(OC)c(=O)cc1[C@@H](NC(C)=O)CC2,inactive,inactive,–,–,–,inactive,–,–,–,–,–,–,–,–,–,–,–,–,31.6 nM (active),inactive
CC(C)C(=O)Nc1ccc([N+](=O)[O-])c(C(F)(F)F)c1,inactive,–,inactive,inactive,inactive,inactive,inactive,inactive,inactive,inactive,inactive,inactive,inactive,inactive,inactive,inactive,inactive,inactive,inactive,inactive
Cc1cn([C@H]2C[C@H](N=[N+]=[N-])[C@@H](CO)O2)c(=O)[nH]c1=O,–,inactive,inactive,inactive,inactive,inactive,inactive,inactive,inactive,inactive,inactive,inactive,inactive,inactive,inactive,inactive,inactive,inactive,inactive,inactive
O=c1[nH]cc(F)c(=O)[nH]1,inactive,inactive,–,–,inactive,inactive,inactive,–,–,–,–,inactive,inactive,–,inactive,–,inactive,inactive,–,inactive
Cc1ccc(-c2cc(C(F)(F)F)nn2-c2ccc(S(N)(=O)=O)cc2)cc1,–,inactive,inactive,inactive,inactive,inactive,inactive,inactive,inactive,inactive,inactive,inactive,inactive,inactive,inactive,inactive,inactive,inactive,inactive,inactive
CCC1(c2ccccc2)C(=O)NCNC1=O,inactive,inactive,inactive,inactive,inactive,inactive,inactive,inactive,inactive,inactive,inactive,inactive,inactive,inactive,inactive,inactive,inactive,inactive,inactive,inactive
NCCS(=O)(=O)O,inactive,inactive,inactive,inactive,inactive,inactive,inactive,inactive,inactive,inactive,inactive,inactive,inactive,inactive,inactive,inactive,inactive,inactive,inactive,inactive
Cc1cc(C(C)(C)C)c(O)c(C)c1CC1=NCCN1,inactive,–,–,–,–,–,–,–,–,–,–,–,–,–,–,–,–,–,–,–
